An excerpt weighted towards active compounds, which were near 3.4% of everything screened.
FBW7 act: human FBW7 E3 ligase activation, primary screen | AlphaScreen FBW7–phospho-cyclin E peptide binding, activator screen | normalized activity (activation), % at 26.1 µM | 0.13% of 650,000 active | Q969H0; in the data active means normalized activity above about 1.9%;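 further: purified mutant Fbw7 with reduced substrate affinity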
MITF inh: inhibitors of human MITF. inhibition, % at 2.6 µM. AlphaScreen MITF homodimerization, bead proximity signal. 0.91% of 650,000 active; in the data active means inhibition above about 50%;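 further: 0% = vehicle wells with protein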
Target sequence (O75030 whole entry, looked up): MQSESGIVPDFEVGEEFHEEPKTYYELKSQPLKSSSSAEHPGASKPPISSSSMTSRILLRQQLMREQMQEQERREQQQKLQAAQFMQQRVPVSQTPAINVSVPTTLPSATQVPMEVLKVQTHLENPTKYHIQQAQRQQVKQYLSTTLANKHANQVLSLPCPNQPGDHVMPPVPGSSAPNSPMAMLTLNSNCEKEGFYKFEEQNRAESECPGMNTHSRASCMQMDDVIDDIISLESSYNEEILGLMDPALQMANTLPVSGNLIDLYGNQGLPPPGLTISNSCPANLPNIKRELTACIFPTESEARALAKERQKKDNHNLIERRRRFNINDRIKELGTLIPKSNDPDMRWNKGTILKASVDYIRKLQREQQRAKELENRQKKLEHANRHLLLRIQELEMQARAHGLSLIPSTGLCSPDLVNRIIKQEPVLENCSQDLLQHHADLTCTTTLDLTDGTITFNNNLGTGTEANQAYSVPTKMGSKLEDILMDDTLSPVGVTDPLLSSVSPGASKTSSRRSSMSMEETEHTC
TEAD-YAP inh: TEAD-YAP interaction inhibition; 1.4% of 640,000 active; AID 1259422; HEK-TIYL cells, TEAD-Gal4/YAP UAS-luciferase luminescence; inhibition, % at 9.12 µM; in the data active means inhibition above about 32%;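 further: 0% = median of test compound wells and 100% = reference inhibitor wells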
GPR151 ag: human GPR151 activation; PathHunter beta-arrestin GPR151 cells, luminescence; activation, % at 11.2 µM; 1% of 650,000 active; Q8TDV0; in the data active means activation above about 4.9%;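 further: 0% = median of compound wells and 100% = cells with positive control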
MITF inh conf: human MITF inhibition, confirmation | AlphaScreen MITF homodimerization, biotin/His-MITF beads | shares compounds with MITF inh | 16% of 4,700 active | inhibition, % at 2.6 µM | AID 1259372;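 active means inhibition above a cutoff derived from the DMSO control wells, cut at about 28% in these data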;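 further: 0% = MITF dimer wells with DMSO only; inhibitors lower the bead chemiluminescence by keeping MITF from dimerizing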
AlphaScreen DR: AlphaScreen optical interference, dose response counter-screen; AlphaScreen optical interference counterscreen, cell-free; IC50, µM; shares compounds with MITF inh; AID 1259373; 6% of 480 active; call rule not given here
AS interf ctr: optically interferes with AlphaScreen signal. LysRS AlphaScreen counterscreen, signal interference, triplicate. AID 1259376. inhibition, % at 2.6 µM. shares compounds with MITF inh. 7.6% of 4,700 active;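 active means inhibition above a cutoff derived from the DMSO control wells, cut at about 30% in these data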
Numbers without * were called inactive; i = inactive; / = not tested or not shown.

SMILES	FBW7 act	MITF inh	TEAD-YAP inh	GPR151 ag	MITF inh conf	AS interf ctr	others
COc1ccc(CNC(=O)CNCC2(N3CCOCC3)CCCCC2)cc1	0	55*	2	0	-6	-3
O=C(/C=C/c1ccco1)NCC(=O)N/N=C/c1ccc(C(=O)O)cc1	0	51*	5	1	45*	-5	AlphaScreen DR=>6.5
O=C(OC1CCCCC1=O)c1ccccc1I (stereo not given)	0	-8	0	0	/	/
CCc1cccc(C)c1NC(=O)C(C)C	1	16	-5	-1	/	/
COc1cc(/C=C2\SC(=Nc3ccc(F)cc3)NC2=O)cc(OC)c1OC	0	2	3	0	/	/
COc1ccc(S(=O)(=O)n2cc(-c3ccc([N+](=O)[O-])cc3)c(N)n2)c(OC)c1	0	-9	-2	1	/	/
COc1ccc(CN2CCN(C(=O)c3cccnc3)CC2)c(OC)c1	0	44	-4	1	/	/
COc1cc(C)c(NC(=O)Cn2cc(C(C)=O)c3ccccc32)cc1C	0	9	22	-1	/	/
CCN1CCc2c(sc(NC(=S)NC(=O)/C=C/c3ccco3)c2C(N)=O)C1	0	78*	-14	1	79*	3	AlphaScreen DR=>6.5
NC(=O)c1cncc(-c2cccs2)c1	0	70*	1	1	65*	13	AlphaScreen DR=>6.5
CC(C)NC(=O)C(=O)N/N=C/c1ccc(OCc2ccccc2Cl)cc1	0	55*	-4	-1	-2	-4
COc1ccc(-c2c(NC(=O)CN3CCCC(C)C3)oc3ccccc3c2=O)cc1OC (stereo not given)	0	91*	5	0	-10	-4
CCN1CCC(=NNS(=O)(=O)c2ccc(Cl)cc2)CC1	0	7	0	2	/	/
COC(=O)c1cc(S(=O)(=O)N2CCc3ccccc32)cn1C	0	15	0	3	/	/
O=C(CN1CCCC1)Nc1c2c(nc3ccccc13)N(c1ccccc1)CC2	0	72*	4	0	4	8
COc1ccc(CN(Cc2ccccc2)C(=S)Nc2ccc(F)cc2)cc1OC	0	9	-5	0	/	/
Cc1ccc(-c2csc(NC(=O)C3CC=CCC3C(=O)O)n2)c(C)c1 (stereo not given)	1	11	9	-2	/	/
O=C(/C=C/c1ccco1)NC(=S)Nc1ccc(Cl)c(C(=O)O)c1	0	76*	-2	0	64*	10	AlphaScreen DR=>6.5
Cc1ccnc(NC(=O)CSC2=NC(=O)C(c3ccccc3)C(=O)N2)c1 (stereo not given)	0	93*	3	1	2	9
COC(=O)CCNCC(c1ccco1)N1CCCCC1 (stereo not given)	0	54*	1	0	-2	1
N#CC1=c2/c(=C/c3ccco3)c(N)c(C#N)n2C(=O)C(c2ccco2)S1 (stereo not given)	0	68*	13	0	47*	27	AlphaScreen DR=i
Nc1nc(Nc2ccc(C(F)(F)F)cc2)nc2c1ncn2C1CCCCC1	0	-14	2	-1	/	/
CCCCNCCOCCOc1ccc(C)c(C)c1	0	61*	1	1	0	4
COc1ccc(OC)c(NC(=O)c2cccc(NC(=O)C3C4CC5OC(=O)C3C5C4)c2)c1 (stereo not given)	0	21	10	1	/	/
O=C(OCCCC(=O)N1CCOCC1)c1cc(-c2ccco2)nc2ccccc12	0	73*	-7	-1	77*	4	AlphaScreen DR=>6.6
SMILES	FBW7 act	MITF inh	TEAD-YAP inh	GPR151 ag	MITF inh conf	AS interf ctr	others
CN1CCc2c1nc1ccccc1c2NC(=O)CNC1CC1	0	53*	-7	0	16	24
CC(C)Oc1ccc(C2CC(=O)NC3=C2C(=O)CCC3)cc1 (stereo not given)	0	7	8	1	/	/
O=c1nc(SCc2ccccc2)c2c(n1CCCO)CCCC2	0	80*	2	-1	-3	5
CC(=O)c1ccc(NC(=O)CNCC(c2ccccc2)N(C)C)cc1 (stereo not given)	-1	66*	12	1	-7	0
O=C(COc1ccccc1)N1CCC(Cn2cnc3ccccc32)CC1	0	56*	7	-1	9	12
O=C(O)CN(c1ccccc1)c1ccccc1	0	-17	6	0	/	/
Cc1ccc(C)c(Cn2c(NCCNC(=O)C3CCC3)nc3c2c(=O)n(C)c(=O)n3C)c1	0	73*	8	0	4	13
CN(Cc1ccccc1)c1ccnc2c(-c3ccc(CO)cc3)cnn12	0	-12	-39	0	/	/
O=S(=O)(c1ccc2ccccc2c1)N1CCC(N2CCN(Cc3ccccc3)CC2)CC1	0	57*	11	-2	6	15
COc1ccc(OC)c(-n2c(SCC(=O)NCc3ccco3)nc3c(sc(=S)n3-c3ccccc3C)c2=O)c1	0	-9	10	2	/	/
CCCCC1CN(CCNC(=O)c2cnc(C)cn2)Cc2ccccc2O1 (stereo not given)	0	-4	3	-1	/	/
c1ccc(CN2CCN(Cc3ccncc3)CC2)cc1	0	80*	6	0	-8	0
COc1cccc(C(=O)N2CCN(Cc3cccc(Cl)c3)CC2)c1	0	52*	13	0	50*	18
O=C1OC(c2ccc(Cl)cc2)=N/C1=C\c1ccc(OCc2ccccc2)cc1	0	8	-11	1	/	/
COc1cc(C(=O)N2CCN(Cc3ccccc3C)CC2)cc(OC)c1OC	0	60*	1	-1	38*	11	AlphaScreen DR=>5.6
CC(C)(C)NS(=O)(=O)c1ccc(NC(=O)COc2ccc([N+](=O)[O-])cc2)cc1	0	-6	-1	1	/	/
CCc1ccc(OCC(=O)Nc2cccc(C)n2)c(Br)c1	0	2	-19	-1	/	/
CCC(C(=O)Nc1cccc2ccc(OC)nc12)c1ccccc1 (stereo not given)	1	14	-7	1	/	/
O=C(Nc1ccc(Oc2cccnc2)cc1)C1CCN(Cc2ccc(F)cc2)CC1	0	-5	6	0	/	/
CC(=O)Oc1ccc2c(=O)c(-c3cc4ccccc4o3)coc2c1	0	8	8	-6	/	/
O=C(O)CCN(CCC(=O)O)c1ccc(O)cc1	-1	69*	-19	2	48*	-10	AlphaScreen DR=>6.5
O=S(=O)(c1ccc2ccccc2c1)N1CCN(Cc2ccccc2F)CC1	0	54*	1	0	11	16
CCOc1cc(C(=O)Nc2sccc2C(=O)N2CCOCC2)cc(OCC)c1OCC	1	3	20	1	/	/
Cc1nnc(SCc2nc3ccccc3[nH]2)n1C	0	74*	5	0	13	16

Source: PubChem
